{"source": "PubChem BioAssay AID1962", "about": "(The Scripps Research Institute Molecular Screening Center, 2009)", "note": "About 2,500 (0.83%) of roughly 300,000 compounds were called active.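 How the source made its calls: active means inhibition above the mean of all tested compounds plus 3 SD, set per screening campaign (cut at about 24% in these data); inactive means the rest.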 The sample as a whole holds a higher share of actives than the screen did.", "data": [{"system": "tRNA 2'-phosphotransferase TPT1 (Candida albicans SC5314)", "assay": "Candida albicans TPT1 enzyme inhibitors, primary screen, biochemical, fluorescence polarization (AID 1962);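 further: plate controls were DMSO alone for no effect and ferristatin control at 100 nM for full effect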", "details": "recombinant caTPT1, FP RNA substrate dephosphorylation; at 5 µM; hits give high values", "values": [{"smiles": "CCCCCCc1cc2cc(-c3nnc(-c4ccccc4)o3)c(=O)oc2cc1O", "inhibition": "133% (active)"}, {"smiles": "CCN(CC)C(=O)CSC(Nc1cccc(F)c1)=C(C#N)C#N", "inhibition": "62.4% (active)"}, {"smiles": "COc1ccc(C2=NN(C(=O)c3cccnc3)C(c3ccccc3)C2)cc1", "note": "(centres undefined)", "inhibition": "3.29% (inactive)"}, {"smiles": "CCOc1ccc(OCc2ccc(C(=O)Nc3cccc(C)n3)o2)cc1", "inhibition": "-2.96% (inactive)"}, {"smiles": "Cc1c(C)c2ccc(OCC(=O)N3CCC(C(=O)O)CC3)c(C)c2oc1=O", "inhibition": "-2.74% (inactive)"}, {"smiles": "CC(C)(C)OC(=O)NNc1c2ccccc2nc2ccccc12", "inhibition": "-0.98% (inactive)"}, {"smiles": "CCCCn1c(=O)c(C(C)=O)c(O)c2ccccc21", "inhibition": "3.63% (inactive)"}, {"smiles": "Cc1ccc(Nc2nnc(SCC(=O)c3cc4ccccc4o3)s2)cc1C", "inhibition": "9.66% (inactive)"}, {"smiles": "O=C(CCc1ccccc1)Nc1ccnn1C1CCN(Cc2ccc(OCCO)cc2)CC1", "inhibition": "-3.8% (inactive)"}, {"smiles": "CC1=C(C(=O)Nc2ccccc2)C(c2ccco2)C(C#N)=C(SCC(N)=O)N1", "note": "(centres undefined)", "inhibition": "-4.83% (inactive)"}, {"smiles": "CCC(C)CN1CCC(CO)(Cc2ccccc2Cl)CC1", "note": "(centres undefined)", "inhibition": "-0.69% (inactive)"}, {"smiles": "Fc1cc(F)c2nc(Nc3nc4c(F)cccc4s3)sc2c1", "inhibition": "-0.65% (inactive)"}, {"smiles": "Nn1c(SCC(=O)Nc2nccs2)nncc1=O", "inhibition": "0.93% (inactive)"}, {"smiles": "Cc1cc(C)nc(N/N=C/c2ccc([N+](=O)[O-])o2)n1", "inhibition": "-2.07% (inactive)"}, {"smiles": "S=C(NC1CCCCC1)NN1CCOCC1", "inhibition": "-1.16% (inactive)"}, {"smiles": "O=C(NC(Cc1ccc(O)cc1)C(=O)O)/C(=C/c1ccccc1)NC(=O)c1ccccc1", "note": "(centres undefined)", "inhibition": "-2.71% (inactive)"}, {"smiles": "C/C(=N\\Nc1nc(N2CCOCC2)nc(N2CCOCC2)n1)c1ccc([N+](=O)[O-])cc1", "inhibition": "0.13% (inactive)"}, {"smiles": "COCCCn1c(SCc2cccc(OC)c2)nc2cc(OC)c(OC)cc2c1=N", "inhibition": "-1.89% (inactive)"}, {"smiles": "COc1ccc(-c2cc3nc(C)c(CCC(=O)NC(C)CCc4ccco4)c(C)n3n2)c(OC)c1", "note": "(centres undefined)", "inhibition": "0.65% (inactive)"}, {"smiles": "COC(=O)Cn1cnc2scc(-c3ccc(C)c(C)c3)c2c1=O", "inhibition": "1.3% (inactive)"}, {"smiles": "CC(=O)c1cnc(SCC(=O)O)nc1C", "inhibition": "-5.63% (inactive)"}, {"smiles": "CCn1c(/C=C/c2ccc([N+](=O)[O-])o2)nc2ccccc2c1=O", "inhibition": "25.2% (active)"}, {"smiles": "Cc1ccc2c(c1)N(CC(=O)N1CCOCC1)C(=O)CO2", "inhibition": "1.05% (inactive)"}, {"smiles": "CC[n+]1cc(C)ccc1/C=C/c1ccc(N(C)C)cc1", "inhibition": "29.6% (active)"}, {"smiles": "COc1ccccc1C(=O)NCCC(=O)NCC(c1ccco1)N1CCCCC1", "note": "(centres undefined)", "inhibition": "1.82% (inactive)"}, {"smiles": "COc1cc(/C=C2/C(=O)NN(c3cccc(Cl)c3)C2=O)cc(Br)c1O", "inhibition": "130% (active)"}, {"smiles": "Cc1ccc2c(c1)C(c1ccccc1)N(C(=O)c1ccc(S(=O)(=O)N3CCOCC3)cc1)CC(=O)N2", "note": "(centres undefined)", "inhibition": "1.61% (inactive)"}, {"smiles": "CCOC(=O)/C(C#N)=C/c1ccc(OCC(=O)Nc2ccccc2)c(OC)c1", "inhibition": "-2.78% (inactive)"}, {"smiles": "CCOc1cc(-c2cc(-c3ccc(NC(C)=O)cc3)nc(N)c2C#N)ccc1O", "inhibition": "2.32% (inactive)"}, {"smiles": "O=C(NNc1c2ccccc2nc2ccccc12)c1cc2ccccc2cc1O", "inhibition": "25.8% (active)"}, {"smiles": "Cc1nn(C(C)CC(=O)O)c(C)c1C", "note": "(centres undefined)", "inhibition": "0.87% (inactive)"}, {"smiles": "CCOc1nnc(C)c2c(C)n(-c3cccc(Cl)c3)nc12", "inhibition": "24.6% (active)"}, {"smiles": "Cc1sc2nc(COC(=O)C(NC(=O)c3ccc(Cl)cc3Cl)C(C)C)[nH]c(=O)c2c1C", "note": "(centres undefined)", "inhibition": "33.1% (active)"}, {"smiles": "COc1ccc(C(=O)Nc2sc(C)c(C)c2CN2CCOCC2)cc1", "inhibition": "2.12% (inactive)"}, {"smiles": "CCC(c1nnnn1Cc1ccco1)N(CCc1ccccc1)Cc1cc2ccc(OC)cc2[nH]c1=O", "note": "(centres undefined)", "inhibition": "-2.34% (inactive)"}, {"smiles": "O=C(O)CCCC(=O)Nc1ccc(Oc2cccc(C(F)(F)F)c2)nc1", "inhibition": "-1.11% (inactive)"}, {"smiles": "CCOc1ccc(-n2c(O)c(/C=N/c3ccnn3Cc3ccncc3)c3ccccc3c2=O)cc1", "inhibition": "44.3% (active)"}, {"smiles": "Cc1nc(-c2ccc(Cl)cc2)sc1C1(C)CC(c2ccccc2F)=NO1", "note": "(centres undefined)", "inhibition": "1.26% (inactive)"}, {"smiles": "CN1CCN(CCC(=O)N/N=C/C=C2\\N(C)c3ccccc3C2(C)C)CC1", "inhibition": "11.7% (inactive)"}, {"smiles": "O=[N+]([O-])c1ccc(N2CCN(c3ccc(O)cc3)CC2)c(Cl)c1", "inhibition": "1.48% (inactive)"}, {"smiles": "Cc1ccc(Cc2nc(-c3cccc(C)c3)no2)cc1", "inhibition": "1.83% (inactive)"}, {"smiles": "O=C(c1cc(-c2ccc(Cl)cc2)on1)N1CCN(c2ccccc2)CC1", "inhibition": "-0.95% (inactive)"}, {"smiles": "CC(=O)c1sc(N/N=C\\c2ccc(C)cc2)nc1C", "inhibition": "17.2% (inactive)"}, {"smiles": "CC(CCN1CCN=C1N(C)C)c1ccccc1", "note": "(centres undefined)", "inhibition": "1.38% (inactive)"}, {"smiles": "CCc1ccc(Nc2n[n+](-c3ccccc3)c(-c3cccc(Cl)c3Cl)s2)cc1", "inhibition": "-1.82% (inactive)"}, {"smiles": "COc1ccccc1C(=O)NNC(=O)CCN1C(=O)/C(=C\\c2ccccc2)SC1=S", "inhibition": "-5.63% (inactive)"}, {"smiles": "CS(=O)(=O)N(CC(=O)N/N=C/c1ccccn1)c1ccc(Oc2ccccc2)cc1", "inhibition": "-0.87% (inactive)"}, {"smiles": "Cc1c(CC(=O)N2CCN(C(=O)C3COc4ccccc4O3)CC2)c(=O)oc2c(O)c(O)ccc12", "note": "(centres undefined)", "inhibition": "51% (active)"}, {"smiles": "CN1/C(=c2/s/c(=C3/C(=O)N(c4ccccc4)NC3=Nc3ccccc3)n(C)c2=O)C(C)(C)c2ccccc21", "inhibition": "128% (active)"}, {"smiles": "Cc1cnc(C(=O)N2CCCC(C(=O)c3ccc(C(F)(F)F)cc3)C2)cn1", "note": "(centres undefined)", "inhibition": "-2.98% (inactive)"}, {"smiles": "CCOC(=O)[C@H]1[C@H]2COc3ccc(OC)cc3[C@@H]2N2C(=O)c3ccc(F)cc3NC(=O)[C@@]12C", "inhibition": "0.85% (inactive)"}, {"smiles": "CC1CCC(CN2CCN=C2N(C)C)CC1", "note": "(centres undefined)", "inhibition": "-1.25% (inactive)"}, {"smiles": "Nc1nonc1-n1nnc(C(=O)N/N=C/c2cc(Br)ccc2O)c1CSC1=NCCS1", "inhibition": "24.7% (active)"}, {"smiles": "NC(=O)c1cc2ccccc2o/c1=N/NC(=O)c1cccc(F)c1", "inhibition": "-1.51% (inactive)"}, {"smiles": "COC(=O)Cc1[nH]n(-c2nc3ccccc3s2)c(=O)c1C(C)=Nc1ccc(OC)cc1", "inhibition": "1.09% (inactive)"}, {"smiles": "CCSC(C)CC1C/C(=N/O)c2c(C)noc2C1", "note": "(centres undefined)", "inhibition": "-7.78% (inactive)"}, {"smiles": "CCCCNc1ccc(C(=O)Nc2cccc(C)n2)cc1[N+](=O)[O-]", "inhibition": "3.18% (inactive)"}, {"smiles": "O=C1Nc2ccccc2/C1=C/c1ccnc2ccccc12", "inhibition": "-1.13% (inactive)"}, {"smiles": "Cc1ccc2[nH]c(=O)c(CN3CCCCC3)c(-c3ccccc3)c2c1", "inhibition": "31.4% (active)"}, {"smiles": "COc1ccccc1C1SCCN1C(=O)c1ccc([N+](=O)[O-])cc1", "note": "(centres undefined)", "inhibition": "1.69% (inactive)"}, {"smiles": "Cc1ccc(C)c(C(=O)N2CCC(n3nccc3NC(=O)C3CC3)CC2)c1", "inhibition": "1.61% (inactive)"}, {"smiles": "COc1cccc(CNC(=O)C2CCCN(S(=O)(=O)N3CC(C)CC(C)C3)C2)c1", "note": "(centres undefined)", "inhibition": "-2.25% (inactive)"}, {"smiles": "COc1ccccc1-c1sc2ccccc2c1-c1ccc(C(C)=O)cc1", "inhibition": "-1.61% (inactive)"}, {"smiles": "COC1=C/C(=C/c2c(N)n3nc(CC(=O)N4CCOCC4)sc3nc2=O)C=CC1=O", "inhibition": "9.73% (inactive)"}, {"smiles": "CC(C)C[C@@H](N)c1nnc(SCC(=O)c2ccc(Cl)cc2)o1", "inhibition": "3.05% (inactive)"}, {"smiles": "CC1=CC2=NC(=O)/C(=C/c3coc4ccccc4c3=O)C(=N)N2O1", "inhibition": "34.6% (active)"}, {"smiles": "Cc1nn(-c2ccccc2)c(C)c1NC(=O)COc1ccc(Cl)cc1Cl", "inhibition": "-4.09% (inactive)"}, {"smiles": "COc1ccccc1NC(=O)COC(=O)c1ccccc1SCC(=O)N1CCCC1", "inhibition": "0.11% (inactive)"}, {"smiles": "CO[C@@H]1[C@@H](OC(N)=O)[C@@H](O)C(Oc2ccc3c(O)c(NC(=O)c4ccc(O)c(CC=C(C)C)c4)c(=O)oc3c2C)OC1(C)C", "note": "(some centres undefined)", "inhibition": "-0.98% (inactive)"}, {"smiles": "COc1ccccc1/C=N/Nc1nc(C)c(C(C)=O)s1", "inhibition": "28% (active)"}, {"smiles": "COc1cc(/C=N\\Nc2ccc([N+](=O)[O-])cn2)ccc1OCC(=O)O", "inhibition": "1.83% (inactive)"}, {"smiles": "O=C(CSc1nnc(Nc2ccccc2)s1)Nc1cccnc1Cl", "inhibition": "-0.7% (inactive)"}, {"smiles": "Cc1ccc(S(=O)(=O)N(C)c2nc3ccccc3n3c(C(C)C)nnc23)cc1", "inhibition": "49.9% (active)"}, {"smiles": "O=S(=O)(c1cccc(-c2nnc(SC(F)F)n2-c2ccccc2)c1)N1CCCCC1", "inhibition": "-5.49% (inactive)"}, {"smiles": "COc1ccc(NS(=O)(=O)c2ccc(C)c(C(=O)N(C)Cc3ccc(OC)cc3OC)c2)cc1", "inhibition": "-1.13% (inactive)"}, {"smiles": "CCOC(=O)N1CCN(C(=O)CSc2nc(=O)n3cccc(C)c3n2)CC1", "inhibition": "-1.52% (inactive)"}, {"smiles": "Cc1ccc(SCc2c(C(=O)N/N=C/c3cccnc3)nnn2-c2nonc2N)cc1", "inhibition": "0.4% (inactive)"}, {"smiles": "Cc1c(C(=O)N2CCCc3ccccc32)sc2nc(-c3ccccc3)cn12", "inhibition": "-1.15% (inactive)"}, {"smiles": "CN1/C(=C\\C(=O)c2oc3ccccc3c2N)C(C)(C)c2ccccc21", "inhibition": "2.22% (inactive)"}, {"smiles": "CCOc1ccc(NC(=O)c2ccc(NC(=O)C3CCCO3)cc2)cc1", "note": "(centres undefined)", "inhibition": "1.62% (inactive)"}, {"smiles": "COc1cc(/C=C(\\C#N)c2nc3c(s2)CC(C)CC3)ccc1O", "note": "(centres undefined)", "inhibition": "128% (active)"}, {"smiles": "COCCCNC(=O)Cn1c(=O)n(Cc2ccccc2Cl)c(=O)c2cc(OC)c(OC)cc21", "inhibition": "1.46% (inactive)"}, {"smiles": "O=C(Nc1ccc(Cl)c(Cl)c1)N1CC=C(c2ccccc2)CC1", "inhibition": "-0.49% (inactive)"}, {"smiles": "Cc1nc2ccccc2cc1C(=O)N/N=C/c1ccc([N+](=O)[O-])cc1", "inhibition": "1.45% (inactive)"}, {"smiles": "COc1ccc(C(=O)CC(=O)c2ccc(C)cc2)c(O)c1", "inhibition": "-1.28% (inactive)"}, {"smiles": "Cc1cccc(N2CCN(C(=O)COCc3cc(-c4ccc5c(c4)OCO5)on3)CC2)c1C", "inhibition": "-0.74% (inactive)"}, {"smiles": "COc1cc(/C=C2/C(=O)NN(c3ccc(F)cc3)C2=O)cc([N+](=O)[O-])c1O", "inhibition": "-1.74% (inactive)"}, {"smiles": "O=C(N/N=C/c1sc(N2CCCCC2)nc1-c1cccs1)c1cccnc1", "inhibition": "61.1% (active)"}, {"smiles": "Cc1cccc(COc2ccccc2/C=N/Nc2ccc([N+](=O)[O-])cc2)c1", "inhibition": "92.1% (active)"}, {"smiles": "COc1ccc(OCCCn2cccc2/C=C2/C(=N)N3OC(C)=CC3=NC2=O)cc1", "inhibition": "0.42% (inactive)"}, {"smiles": "COc1ccc2ccccc2c1CNc1nnnn1C", "inhibition": "-1.06% (inactive)"}, {"smiles": "CN1C/C(=C/c2cccs2)C(=O)/C(=C\\c2cccs2)C1", "inhibition": "-2.84% (inactive)"}, {"smiles": "Cc1ccccc1OCCOc1ccc([N+](=O)[O-])cc1/C=N/n1cnnc1", "inhibition": "2.12% (inactive)"}, {"smiles": "Oc1ccc(/C=N/Nc2nc(-c3ccccc3F)nc3ccccc23)c(O)c1", "inhibition": "24.8% (active)"}]}]}
